Source: PubChem BioAssay (EPA / NIEHS)
Activity calls are given as the source filed them. The calls were made as follows: active = hit-call score of the fitted dose curve at least 0.9, where 1 is the maximum; inactive = score below 0.9.

Target: Transcription factor E2F1 (Homo sapiens) (UniProt Q01094)
Test: ATG_E2F_CIS: Attagene CIS-FACTORIAL HepG2 Assay for human E2F Transcription Factor 1 (AID 2282935)
Details: HepG2 Attagene cis-reporter, E2F reporter RNA transcripts; actives raise or lower the signal
Procedure, shortened: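 Transient MRTU transfection of HepG2; 24 h compound exposure; RNA → oligo(dT) RT → PCR → FAM label → HpaI cut → CE fluorescence. Gain/loss of signal fit against DMSO.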

Chain of Transcription factor E2F1 (Homo sapiens) (Q01094 whole entry, looked up): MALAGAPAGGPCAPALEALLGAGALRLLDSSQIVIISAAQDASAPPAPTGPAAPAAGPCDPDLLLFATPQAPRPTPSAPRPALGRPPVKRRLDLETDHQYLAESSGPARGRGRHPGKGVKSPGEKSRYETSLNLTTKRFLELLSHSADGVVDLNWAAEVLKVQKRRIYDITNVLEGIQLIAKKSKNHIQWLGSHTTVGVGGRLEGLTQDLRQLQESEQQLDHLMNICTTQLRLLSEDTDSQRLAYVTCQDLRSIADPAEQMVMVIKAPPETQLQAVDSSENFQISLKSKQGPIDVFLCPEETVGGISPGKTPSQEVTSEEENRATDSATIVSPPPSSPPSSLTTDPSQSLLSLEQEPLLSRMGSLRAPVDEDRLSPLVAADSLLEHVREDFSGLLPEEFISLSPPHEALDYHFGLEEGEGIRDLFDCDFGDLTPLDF

Compound | outcome
CC(=O)NC1(c2cccc(F)c2)CCN(CC[C@@]2(c3ccc(Cl)c(Cl)c3)CN(c3ccccc3)C(=O)CO2)CC1 | inactive
Oc1cccc(O)c1 | inactive
C#C[C@]1(O)CC[C@H]2[C@@H]3CCC4=CC(=O)CC[C@@H]4[C@H]3CC[C@@]21C | inactive
CC(O)CO (configuration not stated) | inactive
CCCCCCCCCCCCN1CCCC1=O | inactive
O=C(/C=C/c1ccc(O)cc1)CC(=O)/C=C/c1ccc(O)cc1 | inactive
COc1cc(CCC(=O)CC(=O)CCc2ccc(O)c(OC)c2)ccc1O | inactive
O=c1c(-c2ccc(O)cc2)coc2cc(O)ccc12 | inactive
CCCCCCCCCCCCc1ccccc1S(=O)(=O)O | inactive
CCc1nn(C2CCCCC2)c2cc(C3(C#N)CCC(C(=O)O)CC3)ccc12 (configuration not stated) | inactive
C=C(C)C(=O)OCCC(F)(F)C(F)(F)C(F)(F)C(F)(F)C(F)(F)C(F)(F)F | inactive
CCCCOCCO | inactive
CCCOc1sc(C(=O)N2CCC(c3cc(CN)ccc3F)CC2)c(C)c1Br | inactive
Cc1cc(CCN2CCN(c3nsc4ccccc34)CC2)cc2c1NC(=O)CC2(C)C | inactive
CCCCCCCCCCCCCCCS(=O)(=O)Oc1ccccc1 | inactive

Test system: not listed separately
Test: ATG_E_Box_CIS: Attagene CIS-FACTORIAL HepG2 Assay for human Enhancer Box (E-box) (AID 2282936)
Details: HepG2 E-box cis-reporter transcription, actives raise or lower the signal
Procedure, shortened: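 Transiently transfected HepG2, endogenous TF-driven reporters, 24 h dosing. Readout: RT-PCR plus capillary electrophoresis of fluorescent reporter fragments. Gain or loss of signal fitted bidirectionally against DMSO baseline.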

Compound | outcome | AC50
Oc1cc2ccccc2c2ccccc12 | inactive | 
CC(C)(C)CC(C)(C)c1ccc(O)c(-n2nc3ccccc3n2)c1 | inactive | 
Cc1ccc(S(=O)(=O)O)c(C)c1 | inactive | 
CCCCCCCCC(=O)O | inactive | 
CN1CCN(c2ccccc2/C=C2\SCCN(c3ccc(Cl)c(Cl)c3)C2=O)CC1 | inactive | 
c1ccc2c(c1)Cc1ccccc1-2 | inactive | 
FC(F)(I)C(F)(F)C(F)(F)C(F)(F)C(F)(F)C(F)(F)I | inactive | 
CC(C)(C)c1ccc(O)c(C(C)(C)C)c1 | inactive | 
O=C(OCCOCCOC(=O)c1ccccc1)c1ccccc1 | inactive | 
CCCCC(CC)COC(=O)CCCCC(=O)OCC(CC)CCCC (configuration not stated) | inactive | 
CC(C)CCCCCCOC(=O)CCCCC(=O)OCCCCCCC(C)C | inactive | 
C[C@@H]1C[C@H]2[C@@H]3CCC4=CC(=O)C=C[C@]4(C)[C@@]3(F)[C@@H](O)C[C@]2(C)[C@@]1(O)C(=O)COP(=O)(O)O | inactive | 
CCCCC(CC)COC(=O)CCCCC(=O)OCc1ccccc1 (configuration not stated) | inactive | 
COc1ccc([N+](=O)[O-])cc1N | inactive | 
CC(C)(C)c1cc(C(C)(C)C)c(O)c(C(C)(C)C)c1 | inactive | 
c1ccc2c(c1)ccc1ccccc12 | inactive | 
CCCCCCCCOC(=O)CCCCCCCCC(=O)OCCCCCCCC | inactive | 
CC(C)(C)c1cccc(C(C)(C)C)c1O | inactive | 

Compound | outcome | AC50
CCC(C)(C)C1CCC(O)CC1 (configuration not stated) | inactive | 
CCN(CC)CCNc1ccc(CNC=O)c2sc3ccc(OC)cc3c(=O)c12 | inactive | 
CCCCC[C@H](O)CC(=O)CCc1ccc(O)c(OC)c1 | inactive | 
CC(=O)NC1(c2cccc(F)c2)CCN(CC[C@@]2(c3ccc(Cl)c(Cl)c3)CN(c3ccccc3)C(=O)CO2)CC1 | inactive | 
Oc1cccc(O)c1 | inactive | 
C#C[C@]1(O)CC[C@H]2[C@@H]3CCC4=CC(=O)CC[C@@H]4[C@H]3CC[C@@]21C | inactive | 
CC(O)CO (configuration not stated) | inactive | 
CCCCCCCCCCCCN1CCCC1=O | inactive | 
O=C(/C=C/c1ccc(O)cc1)CC(=O)/C=C/c1ccc(O)cc1 |  | 26.7 µM (active)
COc1cc(CCC(=O)CC(=O)CCc2ccc(O)c(OC)c2)ccc1O | inactive | 
O=c1c(-c2ccc(O)cc2)coc2cc(O)ccc12 | inactive | 
CCCCCCCCCCCCc1ccccc1S(=O)(=O)O | inactive | 
CCc1nn(C2CCCCC2)c2cc(C3(C#N)CCC(C(=O)O)CC3)ccc12 (configuration not stated) | inactive | 
C=C(C)C(=O)OCCC(F)(F)C(F)(F)C(F)(F)C(F)(F)C(F)(F)C(F)(F)F | inactive | 
CCCCOCCO | inactive | 
CCCOc1sc(C(=O)N2CCC(c3cc(CN)ccc3F)CC2)c(C)c1Br | inactive | 
Cc1cc(CCN2CCN(c3nsc4ccccc34)CC2)cc2c1NC(=O)CC2(C)C | inactive | 
CCCCCCCCCCCCCCCS(=O)(=O)Oc1ccccc1 | inactive | 

Test system: not listed separately
Test: ATG_M_61_CIS: Attagene CIS-FACTORIAL HepG2 Assay for M61 Transcription Factor (Internal Marker) (AID 2282937)
Details: HepG2 Attagene CIS-FACTORIAL M61 internal marker reporter; actives raise or lower the signal
Procedure, shortened: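 Human liver HepG2, transient MRTU transfection (cis promoter elements), 24 h compound. Total RNA → oligo(dT) RT → PCR → FAM label → HpaI → CE. Internal background marker; bidirectional fitting, DMSO = baseline.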

Compound | outcome
Oc1cc2ccccc2c2ccccc12 | inactive
CC(C)(C)CC(C)(C)c1ccc(O)c(-n2nc3ccccc3n2)c1 | inactive
Cc1ccc(S(=O)(=O)O)c(C)c1 | inactive
CCCCCCCCC(=O)O | inactive
CN1CCN(c2ccccc2/C=C2\SCCN(c3ccc(Cl)c(Cl)c3)C2=O)CC1 | inactive
c1ccc2c(c1)Cc1ccccc1-2 | inactive
FC(F)(I)C(F)(F)C(F)(F)C(F)(F)C(F)(F)C(F)(F)I | inactive
CC(C)(C)c1ccc(O)c(C(C)(C)C)c1 | inactive
O=C(OCCOCCOC(=O)c1ccccc1)c1ccccc1 | inactive
CCCCC(CC)COC(=O)CCCCC(=O)OCC(CC)CCCC (configuration not stated) | inactive
CC(C)CCCCCCOC(=O)CCCCC(=O)OCCCCCCC(C)C | inactive
C[C@@H]1C[C@H]2[C@@H]3CCC4=CC(=O)C=C[C@]4(C)[C@@]3(F)[C@@H](O)C[C@]2(C)[C@@]1(O)C(=O)COP(=O)(O)O | inactive
CCCCC(CC)COC(=O)CCCCC(=O)OCc1ccccc1 (configuration not stated) | inactive
COc1ccc([N+](=O)[O-])cc1N | inactive
CC(C)(C)c1cc(C(C)(C)C)c(O)c(C(C)(C)C)c1 | inactive
c1ccc2c(c1)ccc1ccccc12 | inactive
CCCCCCCCOC(=O)CCCCCCCCC(=O)OCCCCCCCC | inactive
CC(C)(C)c1cccc(C(C)(C)C)c1O | inactive

Compound | outcome
CCC(C)(C)C1CCC(O)CC1 (configuration not stated) | inactive
CCN(CC)CCNc1ccc(CNC=O)c2sc3ccc(OC)cc3c(=O)c12 | inactive
CCCCC[C@H](O)CC(=O)CCc1ccc(O)c(OC)c1 | inactive
CC(=O)NC1(c2cccc(F)c2)CCN(CC[C@@]2(c3ccc(Cl)c(Cl)c3)CN(c3ccccc3)C(=O)CO2)CC1 | inactive
Oc1cccc(O)c1 | inactive
C#C[C@]1(O)CC[C@H]2[C@@H]3CCC4=CC(=O)CC[C@@H]4[C@H]3CC[C@@]21C | inactive
CC(O)CO (configuration not stated) | inactive
CCCCCCCCCCCCN1CCCC1=O | inactive
O=C(/C=C/c1ccc(O)cc1)CC(=O)/C=C/c1ccc(O)cc1 | inactive
COc1cc(CCC(=O)CC(=O)CCc2ccc(O)c(OC)c2)ccc1O | inactive
O=c1c(-c2ccc(O)cc2)coc2cc(O)ccc12 | inactive
CCCCCCCCCCCCc1ccccc1S(=O)(=O)O | inactive
CCc1nn(C2CCCCC2)c2cc(C3(C#N)CCC(C(=O)O)CC3)ccc12 (configuration not stated) | inactive
C=C(C)C(=O)OCCC(F)(F)C(F)(F)C(F)(F)C(F)(F)C(F)(F)C(F)(F)F | inactive
CCCCOCCO | inactive
CCCOc1sc(C(=O)N2CCC(c3cc(CN)ccc3F)CC2)c(C)c1Br | inactive
Cc1cc(CCN2CCN(c3nsc4ccccc34)CC2)cc2c1NC(=O)CC2(C)C | inactive
CCCCCCCCCCCCCCCS(=O)(=O)Oc1ccccc1 | inactive
